Results as given in PubChem BioAssay AID1159580 (chemical genetic matrix, 2015).
“And” between values parts separate entries of the source, which are not always exact repeats. Identical values can stand only once. Among all 5,500 compounds or so, about 2,000 (36%) were called active. Roughly 18% stayed inconclusive and do not appear here. Cut-off read from the data, not from the text of the source: active = normalized growth mostly below about 0.91 (no sharp cut-off); inconclusive = no clear call, values can overlap the other calls; inactive = mostly above about 0.92. The list shows a part of the results.

Experiment: chemical genetic growth profiling, strain panel (AID 1159580);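 note: tested at 20 µM; growth read once vehicle control cultures reached saturation at 30 °C; 1 = growth at the plate median or of vehicle wells; lower values mean less growth of the strain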
Details: S. cerevisiae deletion strains, growth OD

Measured: normalized growth

CC(=O)OC1CCC2(C)C3CC(=O)C4(C)C(CC5OC6(CCC(C)CO6)[C@@H](C)C54)C3CC[C@H]2C1 (stereo not given in full)
inactive: locus YAL013W, strain DEP1, stronger effect = lower value 0.982 | locus YAL021C, strain ccr4, stronger effect = lower value 0.987 | locus YAL026C, strain drs2, stronger effect = lower value 0.991 | locus YAL030W, strain snc1, stronger effect = lower value 0.981 | locus YBL061C, strain skt5, stronger effect = lower value 0.982 | locus YBR009C, strain hhf1, stronger effect = lower value 0.991 | locus YBR021W, strain FUR4, stronger effect = lower value 1.07 | locus YBR023C, strain chs3, stronger effect = lower value 0.994 | locus YBR171W, strain sec66, stronger effect = lower value 0.984 | locus YBR229C, strain ROT2, stronger effect = lower value 0.99 | locus YBR231C, strain swc5, stronger effect = lower value 1.01 | locus YBR279W, strain paf1, stronger effect = lower value 0.987 | locus YCL011C, strain gbp2, stronger effect = lower value 0.979 | locus YCL016C, strain dcc1, stronger effect = lower value 0.98 | locus YCL029C, strain bik1, stronger effect = lower value 0.963 | locus YCL069W, strain vba3, stronger effect = lower value 1.01 | locus YCR088W, strain abp1, stronger effect = lower value 0.994 | locus YDL005C, strain med2, stronger effect = lower value 0.975 | locus YDL035C, strain GPR1, stronger effect = lower value 1.01 | locus YDL040C, strain nat1, stronger effect = lower value 0.99 | locus YDL074C, strain BRE1, stronger effect = lower value 0.983 | locus YDL101C, strain DUN1, stronger effect = lower value 0.992 | locus YDL185W, strain tfp1, stronger effect = lower value 0.952 | locus YDL192W, strain arf1, stronger effect = lower value 0.986 | locus YDR001C, strain nth1, stronger effect = lower value 0.988 | locus YDR069C, strain doa4, stronger effect = lower value 0.968 | locus YDR101C, strain arx1, stronger effect = lower value 1 | locus YDR137W, strain rgp1, stronger effect = lower value 0.973 | locus YDR159W, strain sac3, stronger effect = lower value 1.03 | locus YDR162C, strain NBP2, stronger effect = lower value 0.972 | locus YDR195W, strain ref2 0.942 | locus YDR297W, strain sur2, stronger effect = lower value 0.978 | locus YDR318W, strain mcm21, stronger effect = lower value 0.996 | locus YDR334W, strain swr1, stronger effect = lower value 0.985 | locus YDR335W, strain msn5, stronger effect = lower value 0.978 | locus YDR388W, stronger effect = lower value 0.978 | locus YDR392W, strain spt3, stronger effect = lower value 1.01 | locus YDR502C, strain sam2, stronger effect = lower value 0.971 | locus YEL003W, strain gim4, stronger effect = lower value 0.986 | locus YEL037C, strain rad23, stronger effect = lower value 0.998 | locus YEL061C, strain CIN8 (second series), stronger effect = lower value 0.999 | locus YER015W, strain faa2, stronger effect = lower value 0.988 | locus YER016W, strain bim1, stronger effect = lower value 0.96 | locus YER110C, stronger effect = lower value 0.97 | locus YER111C, strain swi4, stronger effect = lower value 0.995 | locus YER155C, strain BEM2 (second series), stronger effect = lower value 0.999 | locus YER155C, strain BEM2, stronger effect = lower value 1.01 | locus YER167W, strain BCK2, stronger effect = lower value 1.01 | locus YFR010W, strain ubp6, stronger effect = lower value 1 | locus YGL078C, strain dbp3, stronger effect = lower value 0.988 | locus YGL086W, strain mad1, stronger effect = lower value 0.993 | locus YGL167C, strain pmr1, stronger effect = lower value 0.99 | locus YGL173C, strain kem1, stronger effect = lower value 1.01 | locus YGL227W, strain vid30, stronger effect = lower value 0.974 | locus YGL240W, strain doc1, stronger effect = lower value 0.98 | locus YGL248W, strain PDE1, stronger effect = lower value 0.991 | locus YGL253W, strain hxk2, stronger effect = lower value 0.976 | locus YGR078C, strain PAC10, stronger effect = lower value 0.986 | locus YGR135W, strain pre9, stronger effect = lower value 0.977 | locus YGR252W, strain gcn5, stronger effect = lower value 0.986 | locus YHR013C, strain ard1, stronger effect = lower value 0.957 | locus YHR027C, strain rpn1, stronger effect = lower value 0.982 | locus YHR030C, strain SLT2, stronger effect = lower value 0.977 | locus YHR079C, strain IRE1 (second series), stronger effect = lower value 0.987 | locus YHR079C, strain IRE1, stronger effect = lower value 1.01 | locus YHR094C, strain hxt1, stronger effect = lower value 0.975 | locus YHR129C, strain ARP1, stronger effect = lower value 0.982 | locus YHR142W, strain chs7, stronger effect = lower value 0.955 | locus YHR200W, strain rpn10, stronger effect = lower value 0.993 | locus YIL066C, strain RNR3, stronger effect = lower value 0.988 | locus YIL073C, strain SPO22, stronger effect = lower value 0.931 | locus YIL125W, strain kgd1, stronger effect = lower value 0.974 | locus YIR030C, strain dcg1, stronger effect = lower value 0.988 | locus YJL092W, strain hpr5, stronger effect = lower value 0.985 | locus YJL095W, strain BCK1 (second series), stronger effect = lower value 0.981 | locus YJL095W, strain BCK1, stronger effect = lower value 0.962 and 1 | locus YJL115W, strain asf1, stronger effect = lower value 0.958 | locus YJL129C, strain trk1, stronger effect = lower value 0.969 | locus YJL134W, strain LCB3, stronger effect = lower value 0.99 | locus YJL154C, strain vps35, stronger effect = lower value 0.986 | locus YJL164C, strain tpk1, stronger effect = lower value 0.993 | locus YJL166W, strain qcr8, stronger effect = lower value 0.965 | locus YJL168C, strain set2, stronger effect = lower value 0.983 | locus YJL187C, strain SWE1 (second series), stronger effect = lower value 0.977 | locus YJR066W, strain TOR1, stronger effect = lower value 0.934 | locus YJR075W, strain HOC1, stronger effect = lower value 0.988 | locus YKL009W, strain mrt4, stronger effect = lower value 0.983 | locus YKL068W, stronger effect = lower value 0.981 | locus YKL085W, strain MDH1 (second series), stronger effect = lower value 0.988 | locus YKL085W, strain MDH1, stronger effect = lower value 0.988 | locus YKL160W, strain elf1, stronger effect = lower value 0.964 | locus YKR001C, strain vps1, stronger effect = lower value 0.992 | locus YKR026C, strain gcn3, stronger effect = lower value 1 | locus YKR091W, strain srl3, stronger effect = lower value 0.964 | locus YLL001W, strain dnm1, stronger effect = lower value 1.01 | locus YLL026W, stronger effect = lower value 0.977 | locus YLL041C, strain sdh2, stronger effect = lower value 0.992 | locus YLR027C, strain aat2, stronger effect = lower value 0.965 | locus YLR039C, strain RIC1, stronger effect = lower value 0.994 | locus YLR058C, strain SHM2, stronger effect = lower value 0.982 | locus YLR102C, strain apc9, stronger effect = lower value 0.972 | locus YLR113W, strain HOG1, stronger effect = lower value 0.976 | locus YLR221C, strain rsa3, stronger effect = lower value 1.01 | locus YLR258W, strain gsy2, stronger effect = lower value 0.961 | locus YLR262C, strain YPT6 (second series), stronger effect = lower value 0.974 | locus YLR268W, strain sec22, stronger effect = lower value 0.984 | locus YLR320W, strain mms22, stronger effect = lower value 1.03 | locus YLR342W, strain FKS1 (second series), stronger effect = lower value 1.03 | locus YLR342W, strain FKS1, stronger effect = lower value 0.975 | locus YLR357W, strain rsc2, stronger effect = lower value 0.964 | locus YLR370C, strain arc18, stronger effect = lower value 0.973 | locus YLR371W, strain rom2, stronger effect = lower value 0.992 | locus YLR384C, strain iki3, stronger effect = lower value 0.983 | locus YLR418C, strain cdc73, stronger effect = lower value 1.02 | locus YML016C, strain PPZ1, stronger effect = lower value 1.01 | locus YML032C, strain rad52, stronger effect = lower value 0.996 | locus YML120C, strain ndi1, stronger effect = lower value 0.989 | locus YML124C, strain tub3, stronger effect = lower value 0.982 | locus YMR058W, strain fet3, stronger effect = lower value 0.979 | locus YMR078C, strain ctf18, stronger effect = lower value 0.986 | locus YMR125W, strain sto1, stronger effect = lower value 0.986 | locus YMR129W, stronger effect = lower value 0.975 | locus YMR205C, strain PFK2, stronger effect = lower value 1 | locus YMR223W, strain ubp8, stronger effect = lower value 0.981 | locus YMR231W, strain pep5, stronger effect = lower value 0.989 | locus YMR263W, strain SAP30, stronger effect = lower value 0.979 | locus YMR307W, strain GAS1, stronger effect = lower value 1.06 | locus YNL067W, strain RPL9B, stronger effect = lower value 0.967 | locus YNL071W, strain lat1, stronger effect = lower value 1 | locus YNL153C, strain GIM3, stronger effect = lower value 0.973 | locus YNL183C, strain NPR1, stronger effect = lower value 0.956 | locus YNL209W, strain ssb2, stronger effect = lower value 1 | locus YNL233W, strain BNI4, stronger effect = lower value 0.989 | locus YNL248C, strain rpa49, stronger effect = lower value 0.955 | locus YNL250W, strain rad50, stronger effect = lower value 0.969 | locus YNL271C, strain bni1, stronger effect = lower value 0.994 | locus YNL298W, strain CLA4, stronger effect = lower value 0.973 | locus YNL307C, strain MCK1, stronger effect = lower value 0.974 | locus YNL322C, strain KRE1 (second series), stronger effect = lower value 0.98 | locus YNR049C, strain mso1, stronger effect = lower value 0.966 | locus YNR052C, strain pop2, stronger effect = lower value 0.976 | locus YOL006C, strain TOP1, stronger effect = lower value 1.06 | locus YOL012C, strain htz1 0.635 | locus YOL147C, strain pex11, stronger effect = lower value 0.965 | locus YOR001W, strain rrp6, stronger effect = lower value 1.03 | locus YOR061W, strain CKA2, stronger effect = lower value 0.997 | locus YOR069W, strain VPS5, stronger effect = lower value 0.99 | locus YOR070C, strain gyp1, stronger effect = lower value 0.993 | locus YOR080W, strain dia2, stronger effect = lower value 0.974 | locus YOR083W, strain WHI5, stronger effect = lower value 0.974 | locus YOR106W, strain vam3, stronger effect = lower value 0.963 | locus YOR136W, strain idh2, stronger effect = lower value 0.981 | locus YOR144C, strain elg1, stronger effect = lower value 0.982 | locus YOR184W, strain ser1, stronger effect = lower value 1.01 | locus YOR231W, strain MKK1, stronger effect = lower value 0.988 | locus YOR265W, strain rbl2, stronger effect = lower value 0.968 | locus YOR270C, strain vph1, stronger effect = lower value 0.999 | locus YOR290C, strain snf2, stronger effect = lower value 0.96 | locus YOR316C, strain cot1, stronger effect = lower value 0.97 | locus YPL051W, strain arl3, stronger effect = lower value 0.977 | locus YPL078C, strain atp4, stronger effect = lower value 0.979 | locus YPL106C, strain sse1, stronger effect = lower value 0.986 | locus YPL240C, strain hsp82, stronger effect = lower value 0.982 | locus YPL241C, strain CIN2, stronger effect = lower value 0.994 | locus YPL256C, strain CLN2, stronger effect = lower value 0.993 | locus YPR119W, strain clb2, stronger effect = lower value 0.995 | locus YPR141C, strain kar3, stronger effect = lower value 0.97 | locus YPR163C, strain tif3, stronger effect = lower value 0.962 | locus YPR167C, strain met16, stronger effect = lower value 0.988 | strain wtn01, stronger effect = lower value 0.985
